Measurements taken from PubChem BioAssay (NCI).
Where “and” joins values, the source holds several entries; their conditions need not be identical. Equal values may be shown once. Compounds without any hit were thinned out: in the full panel of roughly 79,000, 15% have a hit. Values without a mark were called inactive. Calls of active or inactive are those of the source. Rule as the data show it: active = growth inhibition above about 70%; inactive = the rest.

Key:
[1] = NCI Yeast Anticancer Drug Screen. Data for the mec2-1 strain (AID 157); settings: S. cerevisiae mec2-1 strain, stronger effect = higher value
Procedure, shortened: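 Readout is yeast growth inhibition, normalised to vehicle-treated controls, in the mec2-1 strain exposed to compound.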

[2] = NCI Yeast Anticancer Drug Screen. Data for the sgs1 mgt1 strain (AID 161);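 also: 0% = growth of cultures given vehicle only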; settings: S. cerevisiae sgs1 mgt1 strain, stronger effect = higher value
Procedure, shortened: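 Yeast cells carrying a defined DNA-repair defect were exposed to test compounds. Growth inhibition was measured relative to vehicle-treated controls.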

[3] = NCI Yeast Anticancer Drug Screen. Data for the cln2 rad14 strain (AID 165);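 also: 0% = growth equal to vehicle treated cultures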; settings: S. cerevisiae cln2 rad14 strain, stronger effect = higher value
Procedure, shortened: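 Relative to vehicle controls, growth inhibition of compound-treated cln2 rad14 yeast was recorded.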

[4] = NCI Yeast Anticancer Drug Screen. Data for the bub3 strain (AID 167); settings: S. cerevisiae bub3 mutant strain, stronger effect = higher value
Procedure, shortened: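 Mutant yeast screening strain plus compound; vehicle-treated cultures serve as the 0% inhibition reference.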

[5] = NCI Yeast Anticancer Drug Screen. Data for the mlh1 rad18 strain (AID 175); settings: S. cerevisiae mlh1 rad18 strain growth inhibition, stronger effect = higher value
Procedure, shortened: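 Test agents were incubated with a yeast strain of defined genotype (DNA damage repair defect). Inhibition of growth was derived by comparison with vehicle-exposed cultures.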

[6] = NCI Yeast Anticancer Drug Screen. Data for the rad50 strain (AID 155);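 also: 0% = growth of vehicle-only cultures of the same strain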; settings: S. cerevisiae rad50 strain growth inhibition, stronger effect = higher value
Procedure, shortened: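 Vehicle-treated cultures provide the reference for the growth inhibition reported for compound-exposed, repair-deficient yeast.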

[7] = at 5.0 µM (retest, dose inferred, filed as 0.5)
[8] = at 50.0 µM (retest, dose inferred, filed as 5.0)

| SMILES | growth inhibition [1, 7] [%] | growth inhibition [1, 8] | growth inhibition ([1]; at 50.0 µM) | growth inhibition [2, 7] [%] | growth inhibition [2, 8] | growth inhibition ([2]; at 50.0 µM) | growth inhibition [3, 7] [%] | growth inhibition [3, 8] | growth inhibition ([3]; at 50.0 µM) | growth inhibition [4, 7] [%] | growth inhibition [4, 8] | growth inhibition ([4]; at 50.0 µM) | growth inhibition [5, 7] [%] | growth inhibition [5, 8] | growth inhibition ([5]; at 50.0 µM) | growth inhibition ([6]; at 50.0 µM) | growth inhibition [6, 7] [%] | growth inhibition [6, 8] |
| --- | --- | --- | --- | --- | --- | --- | --- | --- | --- | --- | --- | --- | --- | --- | --- | --- | --- | --- |
| Cn1cnc([N+](=O)[O-])c1Sc1ccc(Cl)cc1 | 8 | 92% (active) | 76.9% (active) | 11 | 98% (active) | 90.9% (active) | 2 | 61% | 42.2% | 0 | 92% (active) | 83.2% (active) | 5 | 97% (active) | 90.3% (active) |  |  |  |
| COC1OC2COC(c3ccccc3)OC2C(O)C1O (stereo unspecified) |  |  | -11.6% and -15.6% and -3.65% |  |  | -3.35% and 7.95% and 0.55% |  |  | -29.2% and -46% and -45.3% |  |  | -9.35% and -19.9% and -17.4% |  |  | -3.15% and -3.95% and 9.8% | -23.9% and 17.1% and 20.4% |  |  |
| COc1ccc(N(C)Sc2ccccc2)cc1 |  |  |  | -14 | 24% | 67.1% | 9 | 63% | 35.6% | 12 | 90% (active) | 69.7% | -10 | 97% (active) | 71.3% (active) | 88.2% (active) | -12 | 64% |
| CCOC(=O)c1[nH]c2c([N+](=O)[O-])cccc2c1[N+](=O)[O-] |  |  |  | -3 | 9% | 94.8% (active) | 4 | 25% | 98.6% (active) | 0 | 7% | 98.8% (active) | -2 | 37% | 99% (active) | 97% (active) | -12 | 15% |
| CC[n+]1cnc(N)c2c(-c3ccc(Cl)cc3)cn(-c3ccc(C)cc3)c21 |  |  |  | -6 | 99% (active) | 97.9% (active) | -6 | 98% (active) | 46.9% | -1 | 98% (active) | 80.3% (active) | -3 | 98% (active) | 97.8% (active) | 93.1% (active) | -2 | 98% (active) |
